Test [1] can be described thus: A CellTox Green Cytotoxicity Assay to monitor cytotoxicity in HepG2 cells - 8 hour (AID 1224890). Further: nearly all actives have a fitted effect of over 45% in size. Put shortly:
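Nonlytic assay: viable cells exclude the dye, so fluorescence scales with cell death. HepG2 at 600 cells/well, compounds added after 5 h, signal read across 40 h.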

The nature of test [2]: qHTS assay to identify small molecule antagonists of the estrogen receptor alpha (ER-alpha) signaling pathway using the BG1 cell line in the presence of 0.1 nM 17-beta-estradiol - cell viability counter screen (AID 1259241). Further: nearly all actives have a fitted effect of over 40% in size. An outline of the steps: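 VM7Luc4E2 cells (endogenous full-length ER-alpha, 4xERE-luciferase), cultured 5 days in charcoal-stripped serum, exposed to compounds with 0.1 nM 17beta-estradiol (final) for 22 hr at 37C. Viability read in same wells as live-cell protease fluorescence after 30 min.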
A general note: qHTS replaces the single test concentration by a dilution series.

Test [3] can be described thus: qHTS assay to identify small molecule antagonists of the androgen receptor (AR) signaling pathway using the MDA cell line in the presence of 0.5 nM R1881 - cell viability counter screen (AID 1259242). Further: nearly all actives have a fitted effect of over 45% in size. Put shortly: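 R1881 at 0.5 nM final stimulated MDA-kb2 cells during 16 hr compound treatment at 37C. Cytotoxicity read: CellTiter-Fluor fluorescence after 30 min.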

Test [4] is described as follows: qHTS assay to identify small molecule phospholipidosis (PLD) inducers (AID 1259344; active means well fitted curve in the direction sought with a large enough effect; an effect the other way counts as inactive or inconclusive). Put shortly: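 HepG2 cells grown on collagen I take up LipidTOX Red while exposed to compound for 24 h; after fixation they are imaged at 20x and pit metrics are extracted.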
Test [5] in a line: qHTS assay to identify small molecule HDAC inhibitors (AID 1259364).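 Further: wild-type HCT-116 cells with endogenous class I/II HDAC activity; top concentration of the series differs between compounds; nearly all actives have a fitted effect of over 45% in size.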 An outline of the steps:
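Relative class I and II HDAC activity is taken from the luminogenic signal in HCT-116 cells, with compound exposure 2 hr and reagent development 30 min at room temperature.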

The nature of test [6]: qHTS assay to identify small molecule HDAC inhibitors - cell viability counter screen (AID 1259365). Further: series mostly up to about 92 µM; nearly all actives have a fitted effect of over 50% in size. Put shortly:
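Wild-type HCT-116 cells, 1,500/well, cultured overnight, then compound-treated 2 h at 37 C. Viability measured as ATP luminescence with CellTiter-Glo after 30 min at room temperature.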

The nature of test [7]: qHTS assay to identify small molecule agonists of the sonic hedgehog signaling (Shh) pathway - cell viability counter screen (AID 1259366). Further: nearly all actives have a fitted effect of over 50% in size. An outline of the steps:
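NIH/3T3-derived Gli1-Luc reporter cells, 2,000 per well, received compound after 4 h and were treated about 23 h at 37C. Viability measured in the same wells by CellTiter-Fluor fluorescence after 1 h.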

The nature of test [8]: qHTS assay to identify small molecule agonists of the sonic hedgehog signaling (Shh) pathway (AID 1259368; calls by dose curve;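 further: NIH/3T3-derived 3T3Gli1-Luc cells carrying a stable Gli1-driven firefly luciferase reporter; series mostly up to about 92 µM; nearly all actives have a fitted effect of over 15% in size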). An outline of the steps: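 Mouse fibroblast (NIH/3T3) reporter cells with stably integrated Gli1-Luc were treated 24 hr with compound; firefly luciferase luminescence served as the read-out.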
A short description of test [9]: qHTS assay to identify small molecule antagonists of the sonic hedgehog signaling (Shh) pathway (AID 1259369; calls by dose curve; further: nearly all actives have a fitted effect of over 45% in size; further: potency means the concentration at half of the fitted maximal effect). Put shortly: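 Conditioned medium drives Shh signalling in 3T3Gli1-Luc cells; compounds in DMSO co-applied, 24hr at 37 C, then luciferase luminescence.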
Test [10] in a line: qHTS assay to identify small molecule agonists of the androgen receptor (AR) signaling pathway in the presence of an antagonist - cell viability counter screen (AID 1259379).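 Further: MDA-kb2 human breast cancer cells carrying an MMTV luciferase reporter; series mostly up to about 92 µM; nearly all actives have a fitted effect of over 25% in size.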 An outline of the steps: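 A CellTiter-Fluor read-out measured viability of MDA-kb2 reporter cells (MMTV promoter with AR and GR response elements). Treatment: nilutamide 3.0uM final with compounds at 15 concentrations, 16 hr, 37C, 0% CO2.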

The nature of test [11]: qHTS assay to identify small molecule agonists or antagonists of the thyroid stimulating hormone receptor (TSHR) signaling pathway - wild type cell line counter screen (AID 1259384; calls by dose curve). Put shortly:
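Wild-type HEK293 cells were plated 18 h at 37 C/5% CO2, pin-dosed with compound plus Ro20-1724 medium, held 30 min at room temperature, then given cAMP-d2 and anti-cAMP-cryptate; fluorescence was read after 1 h. Fifteen concentrations, triplicate.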

Test [12] can be described thus: qHTS assay to identify small molecule antagonists of the sonic hedgehog signaling (Shh) pathway - cell viability counter screen (AID 1259367). Further: nearly all actives have a fitted effect of over 55% in size. Put shortly:
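After a 4 hr settling period, 3T3 Gli1-Luc cells were treated with DMSO-dissolved chemicals and conditioned medium, kept 24 hr at 37C in 5% CO2, and assayed for viability by CellTiter-Fluor fluorescence following 1 hr reagent incubation.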

In test [13] the target is Estrogen receptor beta (Homo sapiens) (UniProt Q92731). Kind of test: qHTS assay to identify small molecule agonists of the estrogen receptor beta (ER-beta) signaling pathway (AID 1259377; active means well fitted activation curve with a large enough effect in the signal ratio in the repeat runs, not every such curve was filed as active; the % refers to the signal ratio). Put shortly: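 ER-beta-UAS-bla HEK293T cells in medium with 2% charcoal-stripped FBS were exposed to compounds for 16 h at 37C. Beta-lactamase reporter activity was read as fluorescence after 2 h with LiveBLAzer B/G FRET substrate at room temperature.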

Test [14] has the same target. Kind of test: qHTS assay to identify small molecule antagonists of the estrogen receptor beta (ER-beta) signaling pathway (AID 1259378; active means well fitted inhibition curve with a large enough effect in the signal ratio in the repeat runs, not every such curve was filed as active; the % refers to the signal ratio). An outline of the steps: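 ER-beta-UAS-bla HEK293T (GripTite) cells in 2% charcoal-stripped FBS medium were preincubated 6 hr at 37C, dosed with compound, then stimulated with 1 nM E2 (final) for 16 hr; beta-lactamase reporter read by B/G FRET fluorescence after 2 hr substrate loading.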

Test [15] can be described thus: qHTS assay to identify small molecule antagonists of the estrogen receptor beta (ER-beta) signaling pathway - cell viability counter screen (AID 1259382). Further: series mostly up to about 92 µM; nearly all actives have a fitted effect of over 55% in size. An outline of the steps: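 Agonist-stimulated (1nM E2) ER-beta-UAS-bla HEK293T cells are incubated with library compounds for 16 hr at 37C. Cell viability is then assessed in the reporter-assay wells by adding CellTiter-Glo and reading luminescence after 30 min.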

For test [16], the target named is Estrogen receptor (Homo sapiens) (UniProt P03372). Kind of test: qHTS assay to identify small molecule agonists of the estrogen receptor alpha (ER-alpha) signaling pathway in the presence of an antagonist (AID 1259383; calls by dose curve; further: top concentration of the series differs between compounds; nearly all actives have a fitted effect of over 15% in size). Put shortly: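 Using VM7Luc4E2 cells seeded 24hr before treatment, antagonist ICI-182,780 (10.0nM final) was added, followed by compounds at 15 concentrations. Plates incubated 22hr; ONE-Glo luminescence quantified reporter activity.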

Test [17] can be described thus: qHTS assay to identify small molecule agonists of the estrogen receptor beta (ER-beta) signaling pathway - cell viability counter screen (AID 1259380). Further: nearly all actives have a fitted effect of over 30% in size. Further: potency means the concentration at half of the fitted maximal effect. Put shortly:
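Cells used were ER-beta-UAS-bla HEK293T in medium with 2% charcoal-stripped FBS. They were treated for 16 hr at 37C. Viability came from CellTiter-Glo luminescence.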

Molecules are shown by their SMILES. A number with no mark means an inactive call. Inconclusive results are not listed. Active and inactive are the calls of the source. Unless noted, the call rests on the fitted dose curve; in most records, active means well fitted curve in the direction sought with a large enough effect in the repeat runs; inconclusive means weak or mixed curves; inactive means no such curve, though single readings can be large; an effect the other way counts as inactive or inconclusive.
On the % scale 0 is the no-effect control and ±100 the full control effect.

Estrogen receptor (Homo sapiens), sequence (P03372 whole entry, looked up): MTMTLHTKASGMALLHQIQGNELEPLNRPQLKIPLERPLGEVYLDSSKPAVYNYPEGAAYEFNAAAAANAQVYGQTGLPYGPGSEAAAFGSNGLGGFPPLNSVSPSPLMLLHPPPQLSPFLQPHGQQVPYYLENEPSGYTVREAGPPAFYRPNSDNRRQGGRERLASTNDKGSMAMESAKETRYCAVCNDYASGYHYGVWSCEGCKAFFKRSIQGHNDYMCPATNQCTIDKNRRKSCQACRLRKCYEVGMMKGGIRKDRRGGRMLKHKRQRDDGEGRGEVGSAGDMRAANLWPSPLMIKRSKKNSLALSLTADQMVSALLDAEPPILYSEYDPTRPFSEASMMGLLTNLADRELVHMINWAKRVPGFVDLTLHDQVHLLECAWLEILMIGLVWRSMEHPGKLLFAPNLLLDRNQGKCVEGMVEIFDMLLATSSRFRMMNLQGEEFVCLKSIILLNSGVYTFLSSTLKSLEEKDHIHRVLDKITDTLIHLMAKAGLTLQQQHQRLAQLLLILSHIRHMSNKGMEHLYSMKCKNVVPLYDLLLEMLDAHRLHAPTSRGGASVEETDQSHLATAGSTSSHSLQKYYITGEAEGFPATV
Estrogen receptor beta (Homo sapiens), sequence (Q92731 whole entry, looked up): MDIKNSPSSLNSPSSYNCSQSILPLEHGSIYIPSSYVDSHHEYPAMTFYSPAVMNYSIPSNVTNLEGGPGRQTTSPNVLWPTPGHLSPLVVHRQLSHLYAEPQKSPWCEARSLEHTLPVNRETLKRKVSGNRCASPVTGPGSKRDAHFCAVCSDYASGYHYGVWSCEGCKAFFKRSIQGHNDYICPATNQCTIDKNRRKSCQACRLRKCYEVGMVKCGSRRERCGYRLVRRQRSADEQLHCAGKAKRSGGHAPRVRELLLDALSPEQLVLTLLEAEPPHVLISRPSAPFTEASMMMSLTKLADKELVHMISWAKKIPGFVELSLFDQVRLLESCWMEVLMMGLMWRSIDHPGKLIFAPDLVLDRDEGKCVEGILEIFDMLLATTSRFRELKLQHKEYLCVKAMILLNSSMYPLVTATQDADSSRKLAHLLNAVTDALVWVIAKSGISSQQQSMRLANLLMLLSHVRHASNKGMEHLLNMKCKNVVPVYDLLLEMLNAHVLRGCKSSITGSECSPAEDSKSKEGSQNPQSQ

In the case of `O=C(O)[C@@H]1CSCN1`, the Potency entry in test [1], in [2], in test [5], in [7], in test [8] and in [9] was “inactive” in each case. Moreover, the Potency result in test [10] is “inactive”. Further, the outcome in test [3], in test [4], in test [6] and in test [11] was inactive.

For `CCOC(=O)C1CC(=O)C(=C(O)C2CC2)C(=O)C1` (stereo not drawn), the Potency result in [1], in test [2], in test [5], in test [7], in [12] and in test [8] was “inactive” in each case. Moreover, the Potency entry in test [9], in [14], in test [10] and in test [16] was “inactive” each time. The outcome in test [3], in [6], in test [13], in [15] and in [11] was inactive.

For `CCN(CCCc1ccccc1)CCCc1ccccc1`, the Potency entry in test [1], in test [2], in test [5], in test [7], in test [12] and in test [8] was “inactive” each time. In addition, the Potency entry in [9] and in test [16] was “inactive” in each case. Besides, the result in test [3], in [4], in test [6], in [13] and in [11] was inactive. For the same compound, the Potency in test [17] is 11.9 µM (active).

As for `C=O`, the Potency entry in test [1], in test [2], in test [5], in [7], in test [12] and in test [8] was “inactive” in each case. Moreover, the Potency entry in test [9], in test [14], in test [10] and in [17] was “inactive” in each case. For the same compound, the result in test [3], in test [4], in [6], in test [13], in [15] and in [11] was inactive.

Consider `CCCN(CCC)C(=O)C(CCC(=O)O)NC(=O)c1ccccc1` (stereo not drawn), for which the Potency result in [1], in [2], in test [5], in test [7], in test [12] and in test [8] was “inactive” in each case. The Potency result in [9], in [10] and in [17] was “inactive” in each case. The outcome in test [3], in test [4], in [6] and in test [15] was inactive.

On to `CN1CCN(C2=Nc3ccccc3Oc3ccc(Cl)cc32)CC1`, for which the Potency result in test [1], in test [2], in test [5], in test [8], in test [14] and in test [10] was “inactive” each time. In addition, the Potency entry in [17] and in test [16] was “inactive” each time. Further, the result in [3], in [4], in test [6], in test [13], in test [15] and in [11] was inactive. For the same compound, the Potency in [9] was 6.68 µM (active).

Take `CCc1nnc(NS(=O)(=O)c2ccc(N)cc2)s1`: the Potency result in test [1], in test [2], in [5], in test [7], in test [12] and in [8] was “inactive” in each case. The Potency entry in [9], in [14], in [10] and in test [17] was “inactive” in each case. For the same compound, the result in test [3], in test [4], in [6], in test [13], in test [15] and in test [11] was inactive.

Turning to `NC(=O)Cc1cccc(C(=O)c2ccccc2)c1N`, the Potency result in test [1], in test [2], in test [5], in test [7], in test [12] and in test [8] was “inactive” throughout. For the same compound, the Potency entry in test [9], in test [14], in test [10] and in test [17] was “inactive” throughout. Moreover, the result in test [3], in [6], in test [13] and in [15] was inactive. Besides, the PLD induction in test [4] was -0.295% [at 7.66 µM].

As to `CCCCC(=O)O[C@]1(C(=O)CO)[C@H](C)C[C@H]2[C@@H]3CCC4=CC(=O)C=C[C@]4(C)[C@@]3(F)[C@@H](O)C[C@@]21C`, the Potency entry in test [1], in test [2], in test [5], in test [7], in test [12] and in [9] was “inactive” in each case. In addition, the Potency result in [10], in test [17] and in [16] was “inactive” in each case. For the same compound, the outcome in test [3], in [4], in test [6] and in test [11] was inactive.

For the origin of these results see PubChem BioAssay (Tox21).
